The list is a sample of the results.
aSyn 5UTR act: Activators via SNCA 5'UTR binding, MLPCN; 7.1% of 300,000 active; AID 1814; activity score, % (tested at 7.5 µM), hits read low; alpha-synuclein 5'UTR reporter, activators screen; in the data active means activity score below about -60%
The depositor's hits bear a star.

`CCN(c1ccccc1)S(=O)(=O)c1ccc(Oc2ccc(-n3ccnc3)cc2)nc1` gave aSyn 5UTR act 103.
O=C(O)c1cccc(NC2=C(Cl)C(=O)c3ccccc3C2=O)c1 was read as aSyn 5UTR act -191*.
Screening O=C(c1ccc(-c2ccc([N+](=O)[O-])cc2)o1)N1CCCCC1 returned aSyn 5UTR act -106*.
Screening COc1ccc2cc3c(N)nn(C(=O)c4ccccc4Cl)c3nc2c1 returned aSyn 5UTR act 65.
`O=C(CN1CCCCC1)Nc1nnc(-c2ccccc2)s1` gave aSyn 5UTR act -77*.
`O=C(Nc1nc2ccccc2[nH]1)C12CC3CC(CC(C3)C1)C2` gave aSyn 5UTR act -181*.
`Cc1nc2sc(C(=O)Nc3ccccc3)c(N)c2c(C)c1[N+](=O)[O-]` gave aSyn 5UTR act -79*.
Screening CSCC[C@@H](C(=O)Nc1ccc2c(c1)OCCO2)N1Cc2ccccc2C1=O returned aSyn 5UTR act -85*.
For C/C(=N\Nc1nc(C(C)(C)C)cs1)c1ccc(O)cc1 the results were aSyn 5UTR act -107*.
For O=C(c1cc(COc2ccc(F)cc2F)on1)N1C[C@H]2CC[C@H]1C2 the results were aSyn 5UTR act -99*.
CCN(CC)CCn1c(=O)n(-c2ccc(Cl)cc2)c(=O)c2c3c(sc21)CN(C)CC3 was read as aSyn 5UTR act -66*.
Cc1cccc(/C=N/NC(=O)c2ccc(Br)cc2)c1 was read as aSyn 5UTR act -90*.
Screening Cc1cc(C(=O)Nc2ccc(Br)cc2)cs1 returned aSyn 5UTR act -130*.
Screening Cc1nc(C)c(-c2csc(Nc3ncccc3C)n2)s1 returned aSyn 5UTR act -240*.
`COc1cccc(/C=N/Nc2nccnc2Cl)c1O` gave aSyn 5UTR act 90.
Cc1ccc(OCC(=O)N2CCCCC2)c(Br)c1 was read as aSyn 5UTR act -125*.
Screening COc1ccc(OC)c(Nc2cc(-c3ccccc3)nc(N)n2)c1 returned aSyn 5UTR act 68.
For C/C(=N\Nc1nc2c(s1)CCCC2)c1ccc(Cl)cc1 the results were aSyn 5UTR act -100*.
Screening Cc1cc(O)c(C(=O)/C=C/c2ccccc2)c(=O)o1 returned aSyn 5UTR act -103*.
Cc1ccccc1CSc1nnc(-c2ccncc2)o1 was read as aSyn 5UTR act -86*.
O=C(NC1CCCC1)C1CC(c2ccc(F)cc2)=NO1 (stereo unspecified) was read as aSyn 5UTR act -108*.
For OCC1(Cc2ccccc2)CCN(Cc2cnc(-c3ccc(Cl)cc3)nc2)CC1 the results were aSyn 5UTR act -74*.
`O=C(/C=C/c1c(F)cccc1Cl)Nc1ccncc1` gave aSyn 5UTR act -328*.
Screening O=C(Nc1nccs1)C(Br)C(Br)c1ccccc1 (stereo unspecified) returned aSyn 5UTR act -75*.
For Cc1cc(OCC(=O)N(C)C2CCCCC2)cc(C)c1Cl the results were aSyn 5UTR act -68*.
Screening CCCc1cc(C(=O)Nc2nnc(C)s2)cs1 returned aSyn 5UTR act -115*.
Screening CC(C)=NNc1nc(-c2ccccc2)cs1 returned aSyn 5UTR act -182*.
For Cc1ccc(C(=O)N2CCc3ccccc32)cc1 the results were aSyn 5UTR act -112*.
For O=C(Cc1cccs1)Nc1ccc(-c2nc3ccccc3[nH]2)cc1 the results were aSyn 5UTR act -263*.
Screening O=C(c1cccs1)N1CCN(c2ncc(C(F)(F)F)cc2Cl)CC1 returned aSyn 5UTR act -71*.
For COc1cc(/C=N/Nc2ccc(C(F)(F)F)cn2)ccc1O the results were aSyn 5UTR act -147*.
Screening COc1cc(/C=N/NC(=O)CNc2n[nH]c(=O)[nH]c2=O)ccc1OCc1ccccc1 returned aSyn 5UTR act -75*.
Screening Cn1c(=N)n(CC(=O)c2ccc(F)cc2)c2ccccc21 returned aSyn 5UTR act 76.
`COCCCNC(=O)COc1ccc(Br)cc1Cl` gave aSyn 5UTR act -146*.
For CCS(=O)(=O)N1Cc2ccccc2CC1C(=O)Nc1ccc(F)c(F)c1F (stereo unspecified) the results were aSyn 5UTR act -62*.
CCCCNC(=O)CCC(=O)Nc1ccc2nc(N3CCC(C)CC3)cc(C)c2c1 was read as aSyn 5UTR act -69*.
Screening O=[N+]([O-])c1cc(Cl)cc(/C=N/Nc2nc3ccccc3s2)c1O returned aSyn 5UTR act -78*.
For CCc1ccc(NC(=O)Cc2ccc(OC)cc2)cc1 the results were aSyn 5UTR act -67*.
Screening COc1ccc2nc(NNC(=O)c3cc(=O)c4ccccc4o3)sc2c1 returned aSyn 5UTR act -88*.
Screening O=c1[nH]nc(Cc2ccc3ccccc3n2)c2ccccc12 returned aSyn 5UTR act -71*.
`C/C(=N\O)c1sc(-c2ccccc2)nc1C` gave aSyn 5UTR act -140*.
Screening COc1ccc(NC(=O)/C=C/c2ccc3c(c2)OCO3)cc1 returned aSyn 5UTR act -91*.
`CC(C)(C)c1ccc(Oc2ccc(NC(=O)c3ccccc3C(=O)O)cn2)cc1` gave aSyn 5UTR act 86.
`c1ccc2oc(SCc3nc4ccccc4s3)nc2c1` gave aSyn 5UTR act -149*.
For COc1ccc(CNC(=O)c2noc3c2CCCCC3)cc1 the results were aSyn 5UTR act -62*.
